ELG1 genotox = genotoxicity induction in ELG1-luciferase HEK293T cells; AID 504466; 330,000 tested, 1.3% active; HEK293T ELG1-luciferase reporter, luminescence, 16 h; Potency, µM (highest dose often 46 µM), for the others: at the top dose activity change, positive = activation, actives largely listed as activators; further: % of control where 0% means no effect; nearly all actives have a fitted effect of over 60% in size
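ELG1-luciferase HEK293T cells, 2,000/well; compound pinned in; 16 hr, 37 °C, 5% CO2; ONE-Glo, 30 min RT; luminescence on CCD imager.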
Rab9 prom act = activates the Rab9 promoter; Potency, µM (series often up to 9.22 µM), for the others: top-dose activation, negative = inhibition, most hits filed as activators; 320,000 tested, 2.8% active; Huh7 Rab9 promoter-luciferase reporter, luminescence, 24 h; further: % of control where 0% means no effect; nearly all actives have a fitted effect of over 60% in size
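Luminescence from Amplite-detected luciferase (10 minutes, ambient) reports Rab9 promoter activation. Before that, stable Rab9-luciferase Huh7 cells (1500/well, reduced-serum OP-MEM I plus 10% FBS) were exposed to compound for 24 hours at 37C.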
FLuc modulator = inhibits or activates purified firefly luciferase, miR-21 counter-screen. purified FLuc, Km substrates, luminescence inhibition. P08659. Potency, µM (titrated, usually from 57.5 µM), inactives show top-dose activity change, negative = inhibition, usual class: inhibitors. 360,000 tested, 6.9% active;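 further: plate controls were vehicle for no effect and reference inhibitor for full effect; nearly all actives have a fitted effect of over 55% in size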
Target sequence (P08659 whole entry, looked up): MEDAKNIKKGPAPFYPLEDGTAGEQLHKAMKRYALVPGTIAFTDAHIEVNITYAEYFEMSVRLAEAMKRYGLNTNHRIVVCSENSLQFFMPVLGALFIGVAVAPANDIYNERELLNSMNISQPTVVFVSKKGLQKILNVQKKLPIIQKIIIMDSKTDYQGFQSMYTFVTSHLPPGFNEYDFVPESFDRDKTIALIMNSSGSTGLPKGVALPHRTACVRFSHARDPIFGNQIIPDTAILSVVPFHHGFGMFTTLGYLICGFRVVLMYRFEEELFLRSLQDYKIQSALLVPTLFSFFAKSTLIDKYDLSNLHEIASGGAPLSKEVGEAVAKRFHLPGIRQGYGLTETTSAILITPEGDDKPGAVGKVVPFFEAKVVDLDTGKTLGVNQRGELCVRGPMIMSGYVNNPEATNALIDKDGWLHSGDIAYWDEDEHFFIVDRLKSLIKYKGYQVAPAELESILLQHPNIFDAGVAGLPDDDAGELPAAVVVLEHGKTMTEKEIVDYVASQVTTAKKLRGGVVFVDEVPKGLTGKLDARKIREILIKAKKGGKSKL
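Purified P. pyralis luciferase, 10 nM final, with Km-level 10 uM D-luciferin and 10 uM ATP in 50 mM Tris acetate pH 7.5, 10 mM Mg acetate, 0.01% Tween-20, 0.05% BSA; 6-point qHTS titration about 60 µM downward; luminescence read.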
SMN2 splice up = enhancers of SMN2 splice variant expression. AID 1458. HEK293 SMN2-luciferase splicing reporter, luminescence, 30-36 h. 210,000 tested, 2.8% active. Potency, µM (titrated, usually from 46.1 µM), inactives show top-dose activity change, positive = activation, usual class: activators; further: % of control where 0% means no effect; nearly all actives have a fitted effect of over 55% in size
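HEK293 cells carry an SMN2 minigene-luciferase reporter in which exon 7 inclusion puts luciferase in frame. Cells were seeded at 2000 cells/well, attached for 10-12 hours, then exposed to compounds for 30-36 hours at 37C before ONE-Glo luminescence.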
NPC1 promoter act = activators of NPC1 promoter; Huh7 NPC1 promoter luciferase reporter, 24 h; 320,000 tested, 2.4% active; AID 485313; Potency, µM (doses to about 9.22 µM), for the others: top-dose activation, most hits filed as activators; further: % of control where 0% means no effect; nearly all actives have a fitted effect of over 60% in size
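Huh7 cells stably carrying NPC1 promoter–luciferase, plated in Opti-MEM with 10% FBS for 2 h, were exposed to compound in DMSO for 24 h at 37 °C; luciferase reagent was added for 10 min and luminescence read.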
ELG1 repair inh = ELG1-dependent DNA repair inhibition; HEK293T ELG1-luciferase reporter, luminescence, 16 h; DNA damage induced by 5-fluorouridine; Potency, µM (top dose mostly 46.1 µM), for the others: top-dose activity change, negative = inhibition, most hits filed as inhibitors; 330,000 tested, 2.3% active; further: on the % scale 0 is the no-effect control and ±100 the full control effect; nearly all actives have a fitted effect of over 55% in size
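Step one: seed 2,000 cells per well. Step two: pin-transfer compound or DMSO alongside 5-fluorouridine. Step three: incubate 16 hr, 37 °C, 5% CO2. Step four: add ONE-Glo, wait 30 min, read luminescence.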
An asterisk follows results filed as active; [ ] = dose if it differs, or a comment. Compounds with a hit are over-represented: about 9.3% of the library has one in this group of screens. The call rests on the fitted dose curve; in most records, active means well fitted curve in the direction sought with a large enough effect; inconclusive means small, poorly fitted or top-dose-only effect, or another doubt; inactive means no such curve, though single readings can be large; an effect the other way counts as inactive or inconclusive. Potency means the concentration at half of the fitted maximal effect.

Screening O=C1CCc2cc(NS(=O)(=O)c3ccc([N+](=O)[O-])cc3)cc3c2N1CC3 returned ELG1 genotox 1.0%, Rab9 prom act -3.4%, FLuc modulator 1.9%, NPC1 promoter act -0.6% and ELG1 repair inh 12.3%.
For Cc1cc(C)c2cc(CN(Cc3ccco3)C(=O)NCc3ccccc3)c(=O)[nH]c2c1 the results were ELG1 genotox -7.3%, Rab9 prom act -3.1%, FLuc modulator -0.3%, NPC1 promoter act 2.7% and ELG1 repair inh 8.2µM*.
Screening Cc1ccc2nc(NC(=O)c3ccc(Cl)s3)sc2c1 returned ELG1 genotox 4.61µM*, Rab9 prom act 0.562µM*, FLuc modulator 1.69µM*, SMN2 splice up 12.6µM*, NPC1 promoter act 1µM* and ELG1 repair inh inconclusive.
Screening CCOc1ccc(C(=O)Nc2cc(-c3nc4cc(OC)ccc4o3)ccc2C)cc1[N+](=O)[O-] returned FLuc modulator 6.75µM* and SMN2 splice up 16.5%.
CC(=O)c1sc(Nc2cccc(C)c2)nc1C was read as ELG1 genotox inconclusive, Rab9 prom act inconclusive, FLuc modulator 21.3µM*, SMN2 splice up inconclusive, NPC1 promoter act 20.0% and ELG1 repair inh inconclusive.
O=C(O)c1ccc2nc(-c3cc4cccc(O)c4oc3=O)[nH]c2c1 was read as Rab9 prom act 23.7%, FLuc modulator 0.849µM* and NPC1 promoter act 10.4%.
CCN(C(=O)COC(=O)CNS(=O)(=O)c1ccccc1)c1ccccc1 was read as ELG1 genotox 1.2%, Rab9 prom act 8.9%, FLuc modulator 1.2%, SMN2 splice up 19.8%, NPC1 promoter act -7.0% and ELG1 repair inh 6.4%.
For Cc1cccc(-c2noc(-c3ccoc3C)n2)c1 the results were ELG1 genotox inconclusive, Rab9 prom act 0.708µM*, FLuc modulator 4.78µM*, SMN2 splice up inconclusive, NPC1 promoter act 0.355µM* and ELG1 repair inh inconclusive.
`COc1cc(/C=N/Nc2ccc(C(F)(F)F)cn2)cc(OC)c1O` gave ELG1 genotox -1.9%, Rab9 prom act 1.0%, FLuc modulator inconclusive, SMN2 splice up 20.1%, NPC1 promoter act 1.7% and ELG1 repair inh -4.7%.
Screening Cc1nc(SCC(=O)Nc2cccc(Cl)c2)n[nH]1 returned ELG1 genotox 2.7%, Rab9 prom act -1.3%, FLuc modulator 3.7%, SMN2 splice up 14.9%, NPC1 promoter act -6.4% and ELG1 repair inh -0.3%.
Screening CC(SC1=NCCS1)C(=O)Nc1nnc(-c2ccc(Cl)cc2)s1 (stereo unspecified) returned ELG1 genotox 2.8%, Rab9 prom act inconclusive, FLuc modulator -17.5%, SMN2 splice up 19.4%, NPC1 promoter act 16.0% and ELG1 repair inh inconclusive.
O=C(CSc1n[nH]c(-c2ccccn2)n1)Nc1cccc(Cl)c1 was read as ELG1 genotox -5.8%, Rab9 prom act -40.2%, FLuc modulator inconclusive, NPC1 promoter act -34.8% and ELG1 repair inh 25.9µM*.
`O=C(OCc1ccc(Cl)c(Cl)c1)c1ccc[nH]1` gave ELG1 genotox inconclusive, Rab9 prom act inconclusive, FLuc modulator 23.9µM*, NPC1 promoter act inconclusive and ELG1 repair inh inconclusive.
For COC(=O)c1ccc2c(=O)[nH]c(COC(=O)c3[nH]c(C)c(C(C)=O)c3C)nc2c1 the results were ELG1 genotox -5.1% and ELG1 repair inh 5.8µM*.
`Cc1ccc(NC(=O)COC(=O)CCc2ccccc2)c(Cl)c1` gave ELG1 genotox 7.6%, Rab9 prom act -1.6%, FLuc modulator 16.9µM*, NPC1 promoter act -1.3% and ELG1 repair inh inconclusive.
For CCN1CCN(C(=O)c2cc(S(=O)(=O)N3CC(C)CC(C)C3)ccc2Cl)CC1 (stereo unspecified) the results were ELG1 genotox -1.1%, Rab9 prom act -2.1%, FLuc modulator -0.3%, NPC1 promoter act -6.9% and ELG1 repair inh 0.9%.
COc1ccc(OC)c(N2CC(O)=C(c3nc4ccccc4s3)C2=N)c1 was read as ELG1 genotox -4.1%, Rab9 prom act -9.1%, FLuc modulator inconclusive, SMN2 splice up -9.3%, NPC1 promoter act 9.6% and ELG1 repair inh 0.0%.
`O=C(Nc1nccs1)c1ccc(-c2ccc(Cl)cc2)o1` gave ELG1 genotox inconclusive, Rab9 prom act 1µM*, FLuc modulator 0.213µM*, SMN2 splice up 11.2µM*, NPC1 promoter act 1.41µM* and ELG1 repair inh inconclusive.
CC(C)(C)c1csc(NC(=O)CS(=O)(=O)c2ccccc2)n1 was read as ELG1 genotox inconclusive, Rab9 prom act 28.6%, FLuc modulator inconclusive, NPC1 promoter act 22.7% and ELG1 repair inh inconclusive.
Cc1cc(O)ccc1N/C=C/c1onc(C)c1[N+](=O)[O-] was read as ELG1 genotox inconclusive, Rab9 prom act 2.51µM*, FLuc modulator inconclusive, SMN2 splice up 20µM*, NPC1 promoter act 3.16µM* and ELG1 repair inh inconclusive.
For N#C/C(=C\c1cn(-c2ccccc2)nc1-c1cccnc1)c1nnc2n1CCCCC2 the results were ELG1 genotox -3.3%, Rab9 prom act 1.2%, FLuc modulator -2.1%, SMN2 splice up 11.5%, NPC1 promoter act 0.8% and ELG1 repair inh 20.6µM*.
O=C(/C=C/c1cccc(F)c1)Nc1cc(S(=O)(=O)N2CCOCC2)ccc1N1CCCC1 was read as ELG1 genotox -0.7%, Rab9 prom act 2.1%, FLuc modulator -1.5%, SMN2 splice up 1.8%, NPC1 promoter act -2.6% and ELG1 repair inh -11.0%.
For COc1ccccc1NS(=O)(=O)c1cccc(NC(=O)c2ccc3ccccc3n2)c1 the results were ELG1 genotox -12.9%, Rab9 prom act -1.7%, FLuc modulator inconclusive, SMN2 splice up -16.9%, NPC1 promoter act -1.0% and ELG1 repair inh 18.4µM*.
`CSc1ccccc1C(=O)NCCCOC(C)C` gave ELG1 genotox -1.0%, Rab9 prom act -2.0%, FLuc modulator 3.8%, SMN2 splice up -16.1%, NPC1 promoter act -5.1% and ELG1 repair inh 1.7%.
`O=C(O)COc1ccc(/C=N/Nc2nc(Nc3ccccc3)nc(N3CCCCC3)n2)cc1` gave ELG1 genotox -1.9%, Rab9 prom act 0.2%, FLuc modulator 0.675µM*, SMN2 splice up 11.1%, NPC1 promoter act -4.0% and ELG1 repair inh -19.8%.
Cc1ccc(C[C@H](C(=O)O)N2C(=O)c3ccc(C(=O)O)cc3C2=O)c(C)c1 was read as Rab9 prom act -0.5%, FLuc modulator inconclusive and NPC1 promoter act -1.0%.

Assay outcomes (PubChem BioAssay)
